{"source": "a collection of fitness landscapes (doi:10.1016/j.celrep.2020.107928)", "parents": {"B1": {"name": "Caulobacter ParB omega fusion; a variant is named by its letters at X, in order, B8GW30 (parent)", "chain": "MESVVVGEPGMSEGRRGLGRGLSALLGEVDAAPAQAPGEQLGGSREAPIEILQRNPDQPRRTFREEDLEDLSNSIREKGVLQPILVRPSPDTAGEYQIVAGERAWRAAQRAGLKTVPIMVRELDDLAVLEIGIIENVQRADLNVLEEALSYKVLMEKFERTQENIAQTIGKSXSHVANXMRLLXLPDEVQSYLVSGELTAXHARAIAAAADPVALAKQIIEGGLSVRETEALARKAPNLSAGKSKGGRPPRVKDTDTQALESDLSSVLGLDVSIDHRGSTGTLTITYATLEQLDDLCNRLTRGI"}}, "note": "Whole data set: some 81,000 sequences, median “one-hybrid fitness for binding NBS DNA” near -0.1, cut for the highest 2% near 0.36. What follows is part of a selection rich in the highest values, with near analogues and random picks from the rest."}
{"variants_of": "B1", "experiment": "one-hybrid fitness for binding NBS DNA (the Noc-binding site; scaled: cognate 1, non-cognate 0); higher = stronger binding", "conditions": "with NBS DNA site", "in_short": "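Values were rescaled so that cognate is 1 and non-cognate is 0. Each is a fitness, the log change in a variant's read ratio to wild type from Illumina reads of plasmids before and after selection, with three replicate libraries pooled and variants under 10 reads dropped. Selection of the Caulobacter ParB libraries, four specificity codons randomised, used E. coli USO with a HIS3 reporter, site 19 bp from the promoter, on M9-minus-histidine with 0.1 mM IPTG and 5 mM 3-AT for 48 hours at 37°C.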"}
{"variant": "TRVR", "one-hybrid fitness for binding NBS DNA": 0.215}
{"variant": "TRKR", "one-hybrid fitness for binding NBS DNA": 0.799}
{"variant": "ARKR", "one-hybrid fitness for binding NBS DNA": 0.364}
{"variant": "TRKN", "one-hybrid fitness for binding NBS DNA": 0.212}
{"variant": "ARYR", "one-hybrid fitness for binding NBS DNA": "≤ 0.2"}
{"variant": "ARVR", "one-hybrid fitness for binding NBS DNA": "≤ 0.2"}
{"variant": "KFSD", "one-hybrid fitness for binding NBS DNA": "≤ 0.2"}
{"variant": "ETGL", "one-hybrid fitness for binding NBS DNA": "≤ 0.2"}
{"variant": "QTPD", "one-hybrid fitness for binding NBS DNA": "≤ 0.2"}
{"variant": "QTIN", "one-hybrid fitness for binding NBS DNA": "≤ 0.2"}
{"variant": "QTPN", "one-hybrid fitness for binding NBS DNA": "≤ 0.2"}
{"variant": "QTID", "one-hybrid fitness for binding NBS DNA": "≤ 0.2"}
{"variant": "QSPR", "one-hybrid fitness for binding NBS DNA": 0.27}
{"variant": "QTPR", "one-hybrid fitness for binding NBS DNA": 0.42}
{"variant": "QCPR", "one-hybrid fitness for binding NBS DNA": 0.37}
{"variant": "QTIR", "one-hybrid fitness for binding NBS DNA": 0.499}
{"variant": "QPPR", "one-hybrid fitness for binding NBS DNA": "≤ 0.2"}
{"variant": "FWRC", "one-hybrid fitness for binding NBS DNA": "≤ 0.2"}
{"variant": "SYKP", "one-hybrid fitness for binding NBS DNA": "≤ 0.2"}
{"variant": "HILC", "one-hybrid fitness for binding NBS DNA": "≤ 0.2"}
{"variant": "CLQI", "one-hybrid fitness for binding NBS DNA": "≤ 0.2"}
{"variant": "NVRS", "one-hybrid fitness for binding NBS DNA": "≤ 0.2"}
{"variant": "IVEG", "one-hybrid fitness for binding NBS DNA": "≤ 0.2"}
{"variant": "QRFG", "one-hybrid fitness for binding NBS DNA": 0.249}
{"variant": "QRGG", "one-hybrid fitness for binding NBS DNA": 0.367}
{"variant": "QCAG", "one-hybrid fitness for binding NBS DNA": "≤ 0.2"}
{"variant": "QCRG", "one-hybrid fitness for binding NBS DNA": 0.451}
{"variant": "QRAG", "one-hybrid fitness for binding NBS DNA": 0.37}
{"variant": "QPGG", "one-hybrid fitness for binding NBS DNA": "≤ 0.2"}
{"variant": "QCGG", "one-hybrid fitness for binding NBS DNA": "≤ 0.2"}
{"variant": "QCQG", "one-hybrid fitness for binding NBS DNA": "≤ 0.2"}
{"variant": "QRQG", "one-hybrid fitness for binding NBS DNA": 0.366}
{"variant": "QPRG", "one-hybrid fitness for binding NBS DNA": "≤ 0.2"}
{"variant": "QSQG", "one-hybrid fitness for binding NBS DNA": "≤ 0.2"}
{"variant": "QSRG", "one-hybrid fitness for binding NBS DNA": 0.319}
{"variant": "PYIE", "one-hybrid fitness for binding NBS DNA": "≤ 0.2"}
{"variant": "ACCM", "one-hybrid fitness for binding NBS DNA": "≤ 0.2"}
{"variant": "VPMR", "one-hybrid fitness for binding NBS DNA": "≤ 0.2"}
{"variant": "STTV", "one-hybrid fitness for binding NBS DNA": "≤ 0.2"}
{"variant": "THKV", "one-hybrid fitness for binding NBS DNA": "≤ 0.2"}
{"variant": "IMSF", "one-hybrid fitness for binding NBS DNA": "≤ 0.2"}
{"variant": "GCVM", "one-hybrid fitness for binding NBS DNA": "≤ 0.2"}
{"variant": "QMYG", "one-hybrid fitness for binding NBS DNA": "≤ 0.2"}
{"variant": "QRYG", "one-hybrid fitness for binding NBS DNA": 0.312}
{"variant": "QMDG", "one-hybrid fitness for binding NBS DNA": "≤ 0.2"}
{"variant": "QRRG", "one-hybrid fitness for binding NBS DNA": 0.483}
{"variant": "QTYG", "one-hybrid fitness for binding NBS DNA": "≤ 0.2"}
{"variant": "QMRG", "one-hybrid fitness for binding NBS DNA": 0.391}
{"variant": "QRNG", "one-hybrid fitness for binding NBS DNA": 0.381}
{"variant": "QRIG", "one-hybrid fitness for binding NBS DNA": "≤ 0.2"}
{"variant": "QTDG", "one-hybrid fitness for binding NBS DNA": "≤ 0.2"}
{"variant": "QCNG", "one-hybrid fitness for binding NBS DNA": "≤ 0.2"}
{"variant": "QRDG", "one-hybrid fitness for binding NBS DNA": "≤ 0.2"}
{"variant": "QTRG", "one-hybrid fitness for binding NBS DNA": 0.496}
{"variant": "AHGY", "one-hybrid fitness for binding NBS DNA": "≤ 0.2"}
{"variant": "VSQE", "one-hybrid fitness for binding NBS DNA": "≤ 0.2"}
{"variant": "EAKN", "one-hybrid fitness for binding NBS DNA": "≤ 0.2"}
{"variant": "LLTW", "one-hybrid fitness for binding NBS DNA": "≤ 0.2"}
{"variant": "AKGR", "one-hybrid fitness for binding NBS DNA": "≤ 0.2"}
{"variant": "QLFF", "one-hybrid fitness for binding NBS DNA": "≤ 0.2"}
{"variant": "YHKT", "one-hybrid fitness for binding NBS DNA": "≤ 0.2"}
{"variant": "GRAV", "one-hybrid fitness for binding NBS DNA": "≤ 0.2"}
{"variant": "LTWN", "one-hybrid fitness for binding NBS DNA": "≤ 0.2"}
{"variant": "RRFN", "one-hybrid fitness for binding NBS DNA": 0.23}
{"variant": "RRFM", "one-hybrid fitness for binding NBS DNA": 0.266}
{"variant": "RPFS", "one-hybrid fitness for binding NBS DNA": "≤ 0.2"}
{"variant": "RRFD", "one-hybrid fitness for binding NBS DNA": "≤ 0.2"}
{"variant": "RRAD", "one-hybrid fitness for binding NBS DNA": "≤ 0.2"}
{"variant": "RRAH", "one-hybrid fitness for binding NBS DNA": 0.406}
{"variant": "RRFH", "one-hybrid fitness for binding NBS DNA": 0.389}
{"variant": "RSFS", "one-hybrid fitness for binding NBS DNA": 0.252}
{"variant": "RRAN", "one-hybrid fitness for binding NBS DNA": 0.282}
{"variant": "RRFS", "one-hybrid fitness for binding NBS DNA": 0.666}
{"variant": "RRFP", "one-hybrid fitness for binding NBS DNA": "≤ 0.2"}
{"variant": "RCFS", "one-hybrid fitness for binding NBS DNA": 0.411}
{"variant": "LARA", "one-hybrid fitness for binding NBS DNA": "≤ 0.2"}
{"variant": "ELER", "one-hybrid fitness for binding NBS DNA": "≤ 0.2"}
{"variant": "PWIR", "one-hybrid fitness for binding NBS DNA": "≤ 0.2"}
{"variant": "MRID", "one-hybrid fitness for binding NBS DNA": "≤ 0.2"}
{"variant": "CPAI", "one-hybrid fitness for binding NBS DNA": "≤ 0.2"}
{"variant": "RRAP", "one-hybrid fitness for binding NBS DNA": "≤ 0.2"}
{"variant": "RRAK", "one-hybrid fitness for binding NBS DNA": 0.254}
{"variant": "RRAS", "one-hybrid fitness for binding NBS DNA": 0.655}
{"variant": "RIHP", "one-hybrid fitness for binding NBS DNA": "≤ 0.2"}
{"variant": "RIYR", "one-hybrid fitness for binding NBS DNA": 0.377}
{"variant": "RIHH", "one-hybrid fitness for binding NBS DNA": "≤ 0.2"}
{"variant": "RISN", "one-hybrid fitness for binding NBS DNA": "≤ 0.2"}
{"variant": "RIQD", "one-hybrid fitness for binding NBS DNA": "≤ 0.2"}
{"variant": "RISR", "one-hybrid fitness for binding NBS DNA": 0.386}
{"variant": "RIQH", "one-hybrid fitness for binding NBS DNA": "≤ 0.2"}
{"variant": "RISD", "one-hybrid fitness for binding NBS DNA": "≤ 0.2"}
{"variant": "RIPR", "one-hybrid fitness for binding NBS DNA": "≤ 0.2"}
{"variant": "RILR", "one-hybrid fitness for binding NBS DNA": 0.27}
{"variant": "RIQR", "one-hybrid fitness for binding NBS DNA": 0.38}
{"variant": "RIHR", "one-hybrid fitness for binding NBS DNA": 0.477}
{"variant": "PALM", "one-hybrid fitness for binding NBS DNA": "≤ 0.2"}
{"variant": "HPME", "one-hybrid fitness for binding NBS DNA": "≤ 0.2"}
{"variant": "PIEV", "one-hybrid fitness for binding NBS DNA": "≤ 0.2"}
{"variant": "KSHW", "one-hybrid fitness for binding NBS DNA": "≤ 0.2"}
{"variant": "VSAN", "one-hybrid fitness for binding NBS DNA": "≤ 0.2"}
{"variant": "EYDR", "one-hybrid fitness for binding NBS DNA": "≤ 0.2"}
{"variant": "AMER", "one-hybrid fitness for binding NBS DNA": "≤ 0.2"}
{"variant": "ITVP", "one-hybrid fitness for binding NBS DNA": "≤ 0.2"}
{"variant": "GPTF", "one-hybrid fitness for binding NBS DNA": "≤ 0.2"}
{"variant": "TCYM", "one-hybrid fitness for binding NBS DNA": "≤ 0.2"}
{"variant": "RGSS", "one-hybrid fitness for binding NBS DNA": "≤ 0.2"}
{"variant": "WTNW", "one-hybrid fitness for binding NBS DNA": "≤ 0.2"}
{"variant": "HPYT", "one-hybrid fitness for binding NBS DNA": "≤ 0.2"}
{"variant": "GAIA", "one-hybrid fitness for binding NBS DNA": "≤ 0.2"}
{"variant": "RIGR", "one-hybrid fitness for binding NBS DNA": 0.441}
{"variant": "RIRR", "one-hybrid fitness for binding NBS DNA": 0.638}
{"variant": "RIIR", "one-hybrid fitness for binding NBS DNA": "≤ 0.2"}
{"variant": "RIRH", "one-hybrid fitness for binding NBS DNA": 0.333}
{"variant": "RIGH", "one-hybrid fitness for binding NBS DNA": "≤ 0.2"}
{"variant": "RIWR", "one-hybrid fitness for binding NBS DNA": 0.367}
{"variant": "RIWM", "one-hybrid fitness for binding NBS DNA": "≤ 0.2"}
{"variant": "RIWN", "one-hybrid fitness for binding NBS DNA": "≤ 0.2"}
{"variant": "RIGD", "one-hybrid fitness for binding NBS DNA": "≤ 0.2"}
{"variant": "ISCL", "one-hybrid fitness for binding NBS DNA": "≤ 0.2"}
{"variant": "YPMG", "one-hybrid fitness for binding NBS DNA": "≤ 0.2"}
{"variant": "GWYC", "one-hybrid fitness for binding NBS DNA": "≤ 0.2"}
{"variant": "RPAE", "one-hybrid fitness for binding NBS DNA": "≤ 0.2"}
{"variant": "HFNL", "one-hybrid fitness for binding NBS DNA": "≤ 0.2"}
{"variant": "RVQH", "one-hybrid fitness for binding NBS DNA": "≤ 0.2"}
{"variant": "RVWR", "one-hybrid fitness for binding NBS DNA": 0.248}
{"variant": "RVFR", "one-hybrid fitness for binding NBS DNA": 0.34}
{"variant": "RVQR", "one-hybrid fitness for binding NBS DNA": 0.415}
{"variant": "RVAR", "one-hybrid fitness for binding NBS DNA": 0.396}
{"variant": "RVYR", "one-hybrid fitness for binding NBS DNA": 0.359}
{"variant": "RVAH", "one-hybrid fitness for binding NBS DNA": "≤ 0.2"}
{"variant": "RVQS", "one-hybrid fitness for binding NBS DNA": 0.357}
{"variant": "RVRR", "one-hybrid fitness for binding NBS DNA": 0.626}
{"variant": "TANR", "one-hybrid fitness for binding NBS DNA": "≤ 0.2"}
{"variant": "ERVW", "one-hybrid fitness for binding NBS DNA": "≤ 0.2"}
{"variant": "TLWC", "one-hybrid fitness for binding NBS DNA": "≤ 0.2"}
{"variant": "KAYA", "one-hybrid fitness for binding NBS DNA": "≤ 0.2"}
{"variant": "QKKP", "one-hybrid fitness for binding NBS DNA": 0.26}
{"variant": "QKKI", "one-hybrid fitness for binding NBS DNA": 0.337}
{"variant": "QKVQ", "one-hybrid fitness for binding NBS DNA": 0.268}
{"variant": "QKHQ", "one-hybrid fitness for binding NBS DNA": "≤ 0.2"}
{"variant": "QKKE", "one-hybrid fitness for binding NBS DNA": 0.283}
{"variant": "QKKD", "one-hybrid fitness for binding NBS DNA": 0.211}
{"variant": "QKVH", "one-hybrid fitness for binding NBS DNA": "≤ 0.2"}
{"variant": "QKKG", "one-hybrid fitness for binding NBS DNA": 0.332}
{"variant": "QKKQ", "one-hybrid fitness for binding NBS DNA": 0.384}
{"variant": "QKKN", "one-hybrid fitness for binding NBS DNA": 0.42}
{"variant": "QKKS", "one-hybrid fitness for binding NBS DNA": 0.662}
{"variant": "QKKH", "one-hybrid fitness for binding NBS DNA": 0.619}
{"variant": "FAHG", "one-hybrid fitness for binding NBS DNA": "≤ 0.2"}
{"variant": "SLHE", "one-hybrid fitness for binding NBS DNA": "≤ 0.2"}
{"variant": "RHIK", "one-hybrid fitness for binding NBS DNA": "≤ 0.2"}
{"variant": "GTLP", "one-hybrid fitness for binding NBS DNA": "≤ 0.2"}
{"variant": "PPRN", "one-hybrid fitness for binding NBS DNA": "≤ 0.2"}
